Screens (PubChem BioAssay)
LGR2 antag: Drosophila LGR2 receptor signaling inhibition; HEK293 LGR2, CRE-luciferase, bursicon-stimulated, 4 h; inhibition, % at 9.99 µM; actives 0.35% (n = 380,000);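 active = drop in luminescence signal, shown as inhibition above about 50% in the replicate tests, limit read from the data, passing the limit was not always enough; inconclusive = probably only some replicates passing the limit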;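 note: agonist challenge used bursicon conditioned medium at about half maximal strength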
EWS-Fli block: EWS/Fli transcriptional activity inhibition | inhibition, % at 12.6 µM | A673 NR0B1-luciferase reporter, viability-normalised | actives 0.67% (n = 350,000) | AID 651661;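 active = mean inhibition of at least 50% after viability correction, with every replicate also passing that limit; inconclusive = mean reaches 50% but only one of two replicates passes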;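 note: firefly luciferase signal divided by Alamar Blue viability fluorescence both relative to DMSO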
PAX8 reporter: PAX8 transcriptional activity inhibition; RMG-I TPO-luciferase reporter, SteadyGlo, 24 h; inhibition, % at 12.6 µM; actives 1.2% (n = 360,000); AID 652154;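 active = mean replicate inhibition at least 60% with every replicate also reaching 60%; inconclusive = only one of the two criteria is met; inactive = mean below 60% and not all replicates reaching 60%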;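 note: luciferase light reporting Pax8 driven TPO promoter activity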
F508del corr: correctors of CFTR F508del function in bronchial epithelial cells; activity (quench increase), % at 7.58 µM; CFBE cells, YFP halide quenching; stimulated with forskolin plus potentiator P3; % fluorescence drop versus neutral controls; AID 720511; actives 0.36% (n = 350,000);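 active = mean added fluorescence quench of at least 8% versus neutral control, with both replicates also reaching 8%; inconclusive = only one of the mean or replicate conditions met; inactive = mean below 8% and not both replicates reaching 8%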;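 note: cells transiently co-express mutant CFTR-F508del with the halide-sensitive YFP; corrector assay measuring rescue of mutant channel to the surface after 24 h compound exposure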
Hits are given with their value; 0 = inactive; ? = inconclusive; - = no result given. A selection: hits, their analogues and other compounds. The true share with any hit is near 1.8%.

SMILES	LGR2 antag	EWS-Fli block	PAX8 reporter	F508del corr
CC(C)NC(=O)N[C@@H]1CC[C@@H](CCN)O[C@@H]1CO	0	0	0	0
Nc1nn(-c2ccccc2)c(N)c1N=Nc1cccc(F)c1	0	0	0	11
C[C@H](CO)N1C[C@H](C)[C@H](CN(C)CC2CCCCC2)Oc2ccc(NS(=O)(=O)c3ccc(Cl)cc3)cc2CC1=O	0	0	106	0
Cc1ccc(CNC(=O)COC(=O)c2ccc(S(=O)(=O)N(C)C)cc2)cc1	0	0	0	8.1
COc1cccc(S(=O)(=O)N[C@@H]2C=C[C@@H](CC(=O)NCc3ccncc3)O[C@@H]2CO)c1	0	0	0	0
CCOC(=O)CCCC(=O)Nc1ncnc2c1C(c1ccccc1)c1c(ccc3ccccc13)O2 (configuration not stated)	0	0	0	0
C[C@H](CO)N1C[C@H](C)[C@H](CN(C)Cc2ccc3c(c2)OCO3)OCCCC[C@H](C)Oc2ccc(NS(=O)(=O)c3ccc(Cl)cc3)cc2C1=O	0	0	76.1	0
COCCCNC(=O)C(=O)NC1CCCCCC1	0	0	0	-
CCOC(=O)c1ccc(NC(=O)CN2C(=O)CSC(C)C2=O)cc1 (configuration not stated)	0	0	0	0
CCN1/C(=C/c2ccc3cc(C)ccc3[n+]2CC)Sc2ccccc21	0	0	93	0
C[C@H](CO)N1C[C@H](C)[C@@H](CN(C)Cc2ccc(Cl)c(Cl)c2)Oc2ccc(NS(=O)(=O)c3ccc(Cl)cc3)cc2CC1=O	0	0	70	0
Cc1nc(CSc2nnc(C)s2)cs1	0	0	85	0
Cc1ccc(C)c(C2NC(=O)c3ccccc3N2)c1 (configuration not stated)	0	0	0	8.8
O=C(CCS(=O)(=O)c1ccccc1)Nc1nncs1	0	0	67	0
CC(=O)c1ccc(NC(=O)CSC2=NS(=O)(=O)c3cc(Cl)ccc3N2)cc1	0	0	0	0
C[C@@H]1CCCCO[C@@H](CN(C)C(=O)Nc2ccc(C(F)(F)F)cc2)[C@H](C)CN([C@H](C)CO)C(=O)c2cc(NS(=O)(=O)c3ccccc3)ccc2O1	0	0	84	0
C[C@H]1CN([C@@H](C)CO)C(=O)Cc2cc(NS(=O)(=O)c3ccc(Cl)cc3)ccc2O[C@H]1CN(C)Cc1ccc(C(F)(F)F)cc1	0	0	0	0
C[C@H]1[C@@H](c2ccccc2)Oc2ccc(Cl)cc2S(=O)(=O)N1Cc1cccc(F)c1	0	0	0	0
CCCOc1ccc(C2/C(=C(/O)c3ccc(F)cc3)C(=O)C(=O)N2CCCN(C)C)cc1 (configuration not stated)	-	-	0	-
OCC1CCCN(C(=S)Nc2ccc(Nc3ccccc3)cc2)C1 (configuration not stated)	0	0	0	0
Cc1ccc(-n2nc(C)c(NC(=O)CCl)c2C)cc1C	0	-	111.8	-
O=C(Cc1ccc(NC(=O)C2CCCN(C(=O)CCc3ccccc3)C2)cc1)Nc1cccc(C(=O)N2CCCC2)c1 (configuration not stated)	0	0	0	0
COCCNC(=O)C1(C)CCCN(Cc2ccc(Oc3ccccc3)cc2)C1 (configuration not stated)	0	0	0	0
C[C@H](CO)N1C[C@H](C)[C@@H](CN(C)Cc2cccc(C(=O)O)c2)Oc2ncc(C#CC(C)(C)O)cc2C1=O	0	0	-	0
O=S(N1CCc2ccccc21)C12CC3CC(CC(C3)C1)C2 (configuration not stated)	0	0	0	0
SMILES	LGR2 antag	EWS-Fli block	PAX8 reporter	F508del corr
CC(C)(C)OC(=O)[C@H](Cc1ccccc1)NC(=O)c1nc[nH]c1C(=O)N[C@@H](Cc1ccccc1)C(=O)OC(C)(C)C	0	0	104	0
O=C(c1ccc2c(c1)OCO2)N1CCN(c2ccc(C(F)(F)F)cn2)CC1	0	0	132	0
Cc1ccc(S(=O)(=O)N(C)C[C@@H]2Oc3ccc(NC(=O)CCC(F)(F)F)cc3CC(=O)N([C@@H](C)CO)C[C@@H]2C)cc1	0	66	0	0
O=C(C[C@H]1C=C[C@H](NC(=O)Nc2ccc(C(F)(F)F)cc2)[C@@H](CO)O1)NCc1cc(F)cc(F)c1	0	0	0	0
C[C@@H]1CCCCO[C@H](CN(C)C(=O)c2ccccc2)[C@@H](C)CN([C@H](C)CO)C(=O)c2cc(NC(=O)Nc3ccc(C(F)(F)F)cc3)ccc2O1	0	0	0	0
O=C(O)c1cc(/C=C/c2ccc(N3CCOCC3)cc2)nc2ccccc12	69	0	0	0
CC(C)CC(Nc1ncnc2scc(-c3ccccc3)c12)C(=O)O (configuration not stated)	0	0	0	0
COc1ccc(OCCC(=O)OCC(=O)NC2CCCCCCC2)cc1	0	0	0	0
C[C@H]1CCCCO[C@@H](CN(C)C(=O)Cc2ccccc2)[C@@H](C)CN([C@@H](C)CO)C(=O)c2cc(NS(=O)(=O)c3ccccc3)ccc2O1	0	0	0	0
COc1ccc(/C=N/NC(=O)c2cccnc2)cc1CSc1ccccn1	0	0	0	11
COc1ccc(OC)c(NC(=O)Cn2cccc2)c1	0	0	-	0
